# Laboratory results as given in PubChem BioAssay AID686979 (National Center for Advancing Translational Sciences (NCATS), 2013).
# The campaign covered roughly 420,000 compounds. About 50,000 (12%) were called active. About 26% were inconclusive and are not listed. Calls come from the whole dose curve; as a rule, active = well fitted inhibition curve with a large enough effect; inconclusive = small, poorly fitted or top-dose-only effect; inactive = flat fitted curve, though single readings scatter. This excerpt belongs to a sample that is enriched for actives.
# Test: qHTS for Inhibitors of human tyrosyl-DNA phosphodiesterase 1 (TDP1): qHTS in cells in presence of CPT; note: nearly all actives have a fitted effect of over 55% in size
# Settings: chicken DT40 Tdp1-/-;hTDP1 cells + 20 nM CPT, ATP luminescence, 48 h; series mostly up to 46.2 µM; activity change, negative = growth inhibition: at the top concentration
# Procedure, shortened: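 Chicken DT40 Tdp1-/- cells complemented with human TDP1, 400 cells/well, exposed to compounds plus 20 nM camptothecin for at least 48 h at 37 C; viability read as ATP content by CellTiter-Glo luminescence.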
# % is set by controls: 0 for no effect and ±100 for the full control effect; potency is the fitted concentration of half-maximal effect.
Structure (SMILES),Potency,"activity change, negative = growth inhibition"
CC(=O)Nc1ccc(NC(=O)CSCc2cnn(-c3ccccc3)c2-n2cccc2)cc1,–,-0.201% (inactive)
Cc1cc(/C=C2/NC(=O)NC2=O)c(C)n1-c1cccnc1,–,-10.2% (inactive)
CC(C)N=C1CCCC1C(=S)SSC(=S)C1CCCC1=NC(C)C (stereo not drawn),0.0366 µM (active),–
CCCN(CCC)c1ccc(C(O)c2nnc(-c3ccccc3)o2)cc1 (stereo not drawn),–,2.08% (inactive)
COC(=O)c1ccc([C@@H](O)[C@H](C)C(=O)CC(=O)OC(C)(C)C)cc1,–,4.03% (inactive)
COc1ccc(C2Nc3ccc(NC(=O)COC(C)=O)cc3C(=O)N2Cc2ccccc2)cc1COc1ccc(NC(C)=O)cc1 (stereo not drawn),17.8 µM (active),–
Cc1cccc(N(C(=O)Cn2nnc(-c3ccc(C)o3)n2)C(C(=O)NC2CCCC2)c2ccncc2)c1 (stereo not drawn),–,-14.6% (inactive)
COc1ccc(C2CC(c3cccs3)=NN2C(=O)CSc2nnc(N)s2)cc1OC (stereo not drawn),–,2.09% (inactive)
CC(Sc1nncn1C)C(=O)NCCC1=CCCCC1 (stereo not drawn),–,-1.08% (inactive)
CCCCN(C(=O)COc1ccc(NC(C)=O)cc1)C1CCS(=O)(=O)C1 (stereo not drawn),–,-15.7% (inactive)
O=C(NC1CC1)C1=C[C@H](c2coc3ccccc3c2=O)C[C@H](OCCCCO)O1,–,-8.12% (inactive)
Cn1c(SCC(=O)N/N=C/c2ccc(O)c(O)c2)nc2ccccc21,–,-81.7% (inactive)
CC(C)=C1SC(N2CCN(c3ccc(C)c(Cl)c3)CC2)=NC1=O,–,-1.1% (inactive)
O=C(NC1CCCCC1)C1CCC(CNS(=O)(=O)c2ccccc2)CC1 (stereo not drawn),–,-11% (inactive)
O=C(c1ccc(N2CCCC2=O)cc1)N1CCN(c2ccc(C(F)(F)F)cc2[N+](=O)[O-])CC1,3.66 µM (active),–
CCOC(=O)[C@]12CCCC=C1N(CCC1=CCCCC1)C(=O)[C@H](CC(=O)NCCCOC)C2,14.6 µM (active),–
CCOC(=O)C1=C(C)c2ccccc2OC1C(=O)OCC (stereo not drawn),–,1.37% (inactive)
CC(NC(=O)CC1SC(N)=NC1=O)c1ccccc1 (stereo not drawn),–,-7.27% (inactive)
Cc1ccc(CNC(=O)CSC2=Nc3ccccc3C3=NC(C)C(=O)N23)cc1 (stereo not drawn),–,-26.7% (inactive)
CCn1ccnc1CNC(=O)CC1C(=O)NCCN1Cc1ccc(F)cc1Cl (stereo not drawn),–,-1.8% (inactive)
CCN1C(=O)[C@H]2[C@@H](c3ccc(C(F)(F)F)cc3)N[C@]3(CCCN(Cc4ccc(Br)cc4)C3=O)[C@H]2C1=O,13 µM (active),–
CN(C)c1cccc(C(=O)N2CCC(n3nccc3NC(=O)C3CCOC3)CC2)c1 (stereo not drawn),–,5.19% (inactive)
COC(=O)Cc1[nH]n(-c2nc3ccccc3s2)c(=O)c1C(C)=Nc1ccc(OC)cc1,5.17 µM (active),–
Cc1ccnc(SCC(N)=O)n1,–,-14.1% (inactive)
COc1ccccc1/C=C/C(=O)NC1CC2CCC1C2 (stereo not drawn),–,-17.6% (inactive)
CN(C(=O)c1ccccn1)c1nnc(-c2ccccn2)s1,–,3.28% (inactive)

Structure (SMILES),Potency,"activity change, negative = growth inhibition"
CN(C)c1ccc(CN2CCOc3ccc(CN4CCC(O)(c5cccnc5)CC4)cc3C2)cc1,–,-11.9% [at 9.04 µM] (inactive)
CC(=O)Nc1ccccc1-c1nc(CNC(=O)c2ccc(Cl)cc2)c(C)o1,–,-121% (inactive)
O=C(CC(n1cncn1)C(Cl)(Cl)Cl)c1ccc([N+](=O)[O-])cc1 (stereo not drawn),16.4 µM (active),–
CCc1ccccc1NC(=O)CN(C)S(=O)(=O)c1ccc2c(c1)c(=O)n(C)c(=O)n2C,–,-12.8% (inactive)
C=CCOc1ccc(/C=C/C(=O)OCC(=O)NCC2CCCO2)cc1 (stereo not drawn),–,-16.3% (inactive)
Cc1cc(C)cc(NS(=O)(=O)c2cc3c(cc2C)NC(=O)CO3)c1,16.4 µM (active),–
Cc1ccc(NS(=O)(=O)c2ccc(N/N=C/c3ccccc3OCC(=O)O)c([N+](=O)[O-])c2)c(C)c1,–,1.01% (inactive)
Cc1ccc(S(=O)(=O)N2CCN(C(=O)c3cc(S(=O)(=O)N4CCOCC4)ccc3F)CC2)cc1,–,-24.8% (inactive)
O=C(NC1CCCC1)C1c2ccccc2OCC(=O)N1CC(F)(F)F (stereo not drawn),–,-9.47% (inactive)
COc1ccc2sc(-c3ccc(N(C)C)cc3)c(-c3ccc4cc[nH]c4c3)c2c1,–,-26.4% (inactive)
O=C(O)C1CCN(C(=O)OCc2ccccc2)CC1,–,2.35% (inactive)
Cc1ccc(C)c(NC(=O)c2ccc3nccnc3c2)c1,–,2.67% (inactive)
CC1(C)Cc2nc3sc4c(SCC(=O)NC(c5ccccc5)c5ccccc5)ncnc4c3cc2CO1,8.2 µM (active),–
CS(=O)(=O)N(CC(=O)NC1CCCC1)Cc1ccc(F)cc1,–,-5.58% (inactive)
CCCNC(=O)C1(C)CCCN(Cc2cccc(C(F)(F)F)c2)C1 (stereo not drawn),18.4 µM (active),–
CN(C)c1ccc(CNC23CN4CN(CN(C4)C2)C3)cc1,8.2 µM (active),–
CC(C)Oc1ccc(C(=O)Nc2cc(=O)n(C)c(=O)n2C)cc1,–,18.5% (inactive)
N#Cc1ccc(CSc2ncccn2)cc1,–,0.611% (inactive)
CN(CC(=O)O)C(=O)c1ccccc1,–,1.89% (inactive)
COc1ccccc1C(C)NC(=O)Cc1ccsc1 (stereo not drawn),–,-5.69% (inactive)
COc1cc(/C=C/C(=O)Nc2ccc(OC)c(S(=O)(=O)N3CCOCC3)c2)ccc1OCC#N,–,-29% (inactive)
Cc1ccccc1CN1CCC(CNC(=O)c2c(C)oc3ncnc(N4CCCCC4)c23)CC1,–,-37.6% (inactive)
C/C(N)=C(/C#N)C(=O)COC(=O)CNS(=O)(=O)c1ccc(C)cc1,–,7.08% (inactive)
COc1ccc(CCn2c(NCCCN3CCOCC3)nc3c2c(=O)[nH]c(=O)n3C)cc1,–,-3.75% (inactive)
O=C(N/N=C/c1cccnc1)c1ccc(NC(=O)c2ccc(F)cc2)cc1,–,8.72% (inactive)
O=C(NCc1ccco1)c1nc2ncccn2n1,–,1.29% (inactive)

Structure (SMILES),Potency,"activity change, negative = growth inhibition"
CC(C)(CCl)C(=O)Nc1ccc(Sc2ccc(F)cc2)cc1,5.8 µM (active),–
CC(C)C(C(=O)NCc1ccco1)N(CC1CCCO1)C(=O)CNS(=O)(=O)c1ccc(F)cc1 (stereo not drawn),–,1.31% (inactive)
CCOC(=O)c1cc(-c2ccc(OC)c(S(=O)(=O)Nc3ccc(OC)cc3OC)c2)on1,–,-18% (inactive)
CC(Sc1nncs1)C(=O)NCc1ccc2c(c1)OCO2 (stereo not drawn),–,4.18% (inactive)
CCOC(=O)c1c(NC(=S)Nc2ccccc2)sc2c1CCN(C)C2,–,-6.24% (inactive)
Cc1cccc(C)c1NC(=O)N1CC(C)OC(C)C1 (stereo not drawn),–,-2.12% (inactive)
CCNc1nc(-c2cc3ccccc3o2)cs1,–,6.56% (inactive)
COc1ccc2[nH]c(=O)c(CNc3ccc(C)c(C)c3)cc2c1,4.11 µM (active),–
COc1ccc(NC(=O)Cn2cc(C(=O)c3ccncc3)c(=O)c3cc(C)ccc32)cc1Cl,–,5.62% (inactive)
Cc1ccsc1C1C(C#N)=C(N)OC2=C1C(=O)CC(C)(C)C2 (stereo not drawn),–,4.55% (inactive)
CCOC(=O)c1ccc(NC(=O)CSc2nnc(COc3ccccc3OC)n2C)cc1,–,-10.6% (inactive)
CC(C)c1ccc(NC(=O)c2cc(S(=O)(=O)N3CCc4ccccc4C3)ccc2F)cc1,–,-23% (inactive)
Cc1ccc(O)c(NC(=O)c2cc(-c3ccc(F)cc3)no2)c1,–,-16.7% (inactive)
COCCCN1C(=O)C(CC(=O)NCc2cccs2)CC(C(=O)N2CCOCC2)=C1C (stereo not drawn),–,-3.22% (inactive)
Cc1nn(-c2ccccc2)c(C)c1/C=C/C(=O)OC(C)C(N)=O (stereo not drawn),–,0.211% (inactive)
O=C1c2ccccc2C2=Nc3ccccc3SC(c3ccccc3F)C12 (stereo not drawn),14.6 µM (active),–
CC(=O)c1c(C)[nH]c(C(=O)OCC(=O)Nc2c(C)cccc2C)c1C,20.6 µM (active),–
COc1ccc(S(=O)(=O)N2CCOC2CNC(=O)C(=O)NCc2ccncc2)cc1C (stereo not drawn),–,-28.4% (inactive)
Cc1ccc(NC(=O)c2cc3ccccc3o2)cc1,–,1.36% (inactive)
Cc1noc(C)c1NC(=O)Nc1ccc2c(c1)C(=O)N([C@H](C)CO)C[C@H](C)[C@@H](CN(C)C(=O)Nc1ccccc1)O2,–,4.33% (inactive)
COc1cc(OC)cc(C(=O)NC2CCN(C(=O)N3c4ccccc4Sc4ccccc43)CC2)c1,29.1 µM (active),–
COc1cc(C2C3=C(CCCC3=O)OC3=C2C(=O)CCC3)ccc1OCC(=O)Nc1ccccc1,–,-1.46% (inactive)
COC(=O)C1CCN(C(=O)NC2CC(=O)N(c3ccc4c(c3)OCCO4)C2)CC1 (stereo not drawn),–,1.67% (inactive)
O=C(Nc1cccc2ncccc12)c1ccc(-c2ccc(Cl)cc2Cl)o1,20.6 µM (active),–
COc1ccc(S(=O)(=O)NC(C)C)cc1C(=O)NC1CCCCC1,–,7.46% (inactive)
Cc1cccc(CNS(=O)(=O)c2ccc(-c3cnc(C4CC4)o3)cc2)c1,16.4 µM (active),–

Structure (SMILES),Potency,"activity change, negative = growth inhibition"
CCc1ccc(N2CC(C(=O)N3CCCCCC3)CC2=O)cc1 (stereo not drawn),–,2.2% (inactive)
CCOC(=O)c1c(-c2ccccc2)oc2ccc(OCC(=O)NN)cc12,–,-3.23% (inactive)
O=C(O)c1ccc2c(=O)n3c(nc2c1)/C(=C/c1ccc(Cl)c([N+](=O)[O-])c1)CC3,–,8.58% (inactive)
Cc1ccc(C(=O)NC(=S)NCc2cccnc2)cc1,–,-16% (inactive)
Cc1c(NC(=O)/C=C/C(=O)O)cccc1[N+](=O)[O-],–,-18.6% (inactive)
O=c1c2ccccc2nnn1CSc1nc2sc3c(c2c(=O)n1CC1CCCO1)CCC3 (stereo not drawn),16.4 µM (active),–
COc1cccc(CC(=O)N2CCCC(CCC(=O)N3CCN(c4ccccn4)CC3)C2)c1 (stereo not drawn),–,-6.11% (inactive)
COc1ccccc1Cn1c(CO)nc2ccccc21,–,-7.97% (inactive)
O=C(COc1ccc(Cl)cc1)Nc1ccc2c(c1)OCO2,–,1.5% (inactive)
COC(=O)c1ccc(COc2ccc(C#N)cc2)o1,–,-0.114% (inactive)
CC(C)(C)C1CCc2c(sc(NC(=O)c3ccccc3F)c2C(=O)N2CCCCC2)C1 (stereo not drawn),16.4 µM (active),–
O=C(O)C1=C[C@H](c2cccs2)C[C@H](OCCCCO)O1,–,1.58% (inactive)
CNC[C@H](CC1CCCCC1)NC[C@H](NCCC1CCCC1)[C@H](C)O,16.4 µM (active),–
Cc1ccnc(NC(=O)CCC(=O)N(CC(=O)NCc2ccccc2)Cc2ccco2)c1,–,37.5% (inactive)
COc1ccc(Cl)cc1CSc1ncn[nH]1,–,0.877% (inactive)
COc1cc(OC)cc(C(=O)Nc2ccc(S(=O)(=O)Nc3cc(C)on3)cc2)c1,–,-1.33% (inactive)
COc1ccccc1CNC(=O)COC(=O)c1cccs1,–,-22.4% (inactive)
COc1ccc(NC(=O)CN2CCN(S(=O)(=O)c3ccc(F)cc3)CC2)cc1Cl,–,-3.64% (inactive)
CCOc1ccc(C(=O)Nc2cccc(SC)c2)cc1,6.51 µM (active),–
O=C(COC(=O)CSc1ccccc1)Nc1ccc(F)cc1F,–,-4.02% (inactive)
Cc1noc(C)c1NC(=O)Nc1cccc2c1O[C@H](CN(C)S(=O)(=O)c1c(C)noc1C)[C@@H](C)CN([C@H](C)CO)C2=O,–,13.3% (inactive)
CC(CC(=O)O)C(=O)c1ccc(Cl)c([N+](=O)[O-])c1 (stereo not drawn),–,-1.52% (inactive)
NNC(=O)c1ccc(Cl)cc1Cl,–,2.28% (inactive)
CCC(CO)Oc1cc(NC(=O)c2ccc(Cl)cc2)c2ncn(C(C)C)c2c1 (stereo not drawn),–,-5.07% (inactive)
ClC1(Cl)CC1CSc1ncn[nH]1 (stereo not drawn),–,11% (inactive)
